Sa ugtP lethal – growth inhibition of S. aureus ugtP deletion strain; growth inhibition, % (concentration not given with the values); actives 0.54% (n = 330,000); AID 1259309; S. aureus RN4220 ugtP deletion, OD600 growth, 16 h; in the data active means growth inhibition above about 68%;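 further: plate controls were untreated wells for no effect and antibiotic for full effect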
RN4220 kill – S. aureus RN4220 growth inhibition; inhibition, % (no concentration beside the values); OD600, 16 h; actives 0.33% (n = 330,000); in the data active means inhibition above about 85%;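 further: plate controls were untreated cells for no effect and reference antibiotic for full effect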
DUSP3 inh – DUSP3 (human) phosphatase inhibition. P51452. recombinant VHR phosphatase, pNPP absorbance. actives 0.52% (n = 290,000). inhibition, % at 13.3 µM; in the data active means inhibition above about 50%
Target sequence (P51452 whole entry, looked up): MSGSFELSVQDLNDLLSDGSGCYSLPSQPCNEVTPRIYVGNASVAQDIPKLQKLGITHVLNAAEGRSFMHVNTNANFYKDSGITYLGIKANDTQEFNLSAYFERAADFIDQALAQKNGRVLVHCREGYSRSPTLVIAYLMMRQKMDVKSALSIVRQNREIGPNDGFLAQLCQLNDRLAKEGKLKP
CCHF vOTU inh – CCHFV vOTU protease inhibition. Pep-AMC fluorescence. inhibition, % at 11.5 µM. actives 0.55% (n = 370,000). AID 651958; in the data active means inhibition above about 30%; further: 0% = vehicle wells with enzyme and 100% = no enzyme wells
SSB-PriA inh – inhibitors of Klebsiella pneumoniae PriA binding to SSB C-terminal tail. AlphaScreen SSBct-PriA binding, biotinylated peptide. inhibition, % at 33 µM. actives 0.6% (n = 430,000). AID 1272365; in the data active means inhibition mostly above about 37%, no sharp cut-off; inactive means mostly below about 20%;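 further: plate controls were negative control peptide for no effect and reference peptide for full effect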
* marks the source's active call; other numbers are inactive results; i = inactive; . = no result shown. A selection: hits, their analogues and other compounds. The true share with any hit is near 1.5%.

SMILES	Sa ugtP lethal	RN4220 kill	DUSP3 inh	CCHF vOTU inh	SSB-PriA inh
Cc1c(Cl)cccc1NC(=NS(=O)(=O)c1cccs1)c1ccccc1	.	.	.	.	0
CC(=NNC(=S)Nc1ccc(C)cc1)c1cc2ccccc2o1	15	0	.	.	38*
Cc1cc2ncc(CCCNC(=O)C3c4ccccc4Oc4ccccc43)cn2n1	.	.	.	.	-14
Oc1ccccc1N=N/C(=N/Nc1ccccc1O)c1ccccc1	.	.	.	7	i
O=C(Cn1cncn1)NN=Cc1cc([N+](=O)[O-])ccc1O	76	88*	.	.	40*
O=C(Nc1nnc(-c2ccccc2)o1)c1nc2ccccc2s1	98*	98*	10	13	-20
COc1ccc(O)c(-c2cc(-c3cccc(Br)c3)n[nH]2)c1	86*	42	19	21	28
CCCc1ccc(S(=O)(=O)Nc2ccc3c(c2)N(C)C(=O)C(C)(C)CO3)cc1	.	.	.	.	-2
Cc1cc(C)cc(Oc2cc(SCC(=O)Nc3ccc(C)c(F)c3)ncn2)c1	.	.	.	.	-6
CC(OC(=O)c1nn(C(C)C)c(=O)c2ccccc12)C(=O)Nc1ncc(Cl)cc1Cl (centres undefined)	-2	5	60*	0	1
Cc1nn(C)c(C)c1S(=O)(=O)NCC1CCN(S(=O)(=O)c2cccnc2)CC1	.	.	.	.	5
CCN1C(=O)c2cccc3c(S(=O)(=O)Nc4nc(C)cs4)ccc1c23	95*	28	15	.	-8
O=C(O)c1cccc(Cn2c(Cl)c(C=NNc3ccccc3)sc2=O)c1	97*	94*	.	.	15
O=C(Nc1ccc(OC(F)(F)F)cc1)Nc1c[nH]c2ccccc12	.	.	.	.	17
CC1CCC(C(C)C)C(OC(=O)C[n+]2cc(-c3ccc(Cl)cc3)n3c2CCCCC3)C1 (centres undefined)	101*	100*	34	13	-15
O=C(NCCc1ccccc1)c1cc(-c2ccccc2)c(N2CCOCC2)s1	7	4	.	5	4
O=C(NCCn1ccnc1-c1ncccn1)C1(c2ccccc2)CCOCC1	.	.	.	.	40*
COc1cc2c(cc1OC)C(C)N(C(=O)c1sccc1C)CC2 (centres undefined)	6	4	52*	1	2
O=C1C=C(c2ccccc2)C[C@H](c2cccs2)[C@H]1n1nnc([N+](=O)[O-])n1	100*	59	-6	0	19
O=C(COC(=O)CCCNC(=O)c1ccc(Cl)cc1)Nc1cc(Cl)c(Cl)cc1Cl	10	4	23	-18	-13
O=[N+]([O-])c1ccc(N2CCCCC2)cc1[N+](=O)[O-]	.	.	.	.	73*
C=CCOc1ccc(Br)cc1/C=N/O	.	.	0	4	.
CON=Cc1ccc(N2CCCC2)c([N+](=O)[O-])c1	9	11	.	.	39*
O=C1C=CC(=O)C2C1C1(Cl)C(Cl)=C(Cl)C2(Cl)C1(Cl)Cl (centres undefined)	97*	88*	.	14	5
Cc1ccc(-n2c(Cc3cccn3C)nnc2SCC(=O)Nc2ccc3c(c2)OCCO3)cc1	.	.	.	.	16
SMILES	Sa ugtP lethal	RN4220 kill	DUSP3 inh	CCHF vOTU inh	SSB-PriA inh
NC(=O)Cn1nnn(-c2ccc(NC(=O)C3c4ccccc4Oc4ccccc43)cc2)c1=O	.	.	.	.	-9
O=C(NCCOc1ccc2nnc(-c3ccccc3)n2n1)Nc1ccccc1C(F)(F)F	.	.	.	.	-5
O=C(Nc1ccncc1)c1ccc(=O)n(Cc2ccccc2Cl)c1	.	.	.	.	3
COc1ccccc1NC(=O)C1=C(C)Nc2nc(-c3cccs3)nn2C1c1ccccc1[N+](=O)[O-] (centres undefined)	.	.	.	.	35*
O=C1c2ccccc2-c2onc3c(N4CCN(CCO)CC4)cc(N4CCN(C(=O)c5ccco5)CC4)c1c23	.	.	11	21	80*
Cc1ccc(-c2nc3cccnc3s2)cc1NS(=O)(=O)c1ccc2c(c1)OCCO2	2	6	-6	-1	-16
CC(=O)c1cccc(NC(=O)N2CCCC2C(=O)Nc2ccc3c(c2)OCO3)c1 (centres undefined)	7	2	57*	-2	2
CCN(CC)C(=O)CC(c1ccc(N(C)C)cc1)c1c(OC)cc(OC)c2c(-c3ccccc3)cc(=O)oc12 (centres undefined)	-4	36	-1	9	48*
CCN1CCN(C(c2cccs2)C(C)NC(=O)c2cccc(OC)c2)CC1 (centres undefined)	-3	-10	9	12	-4
c1ccc2c(c1)oc1c(NCCCn3ccnc3)ncnc12	-4	-6	55*	2	-12
CCN(CC)CCNc1nc2ccc(OC)cc2s1	.	.	.	.	27
CCCCNC(=S)N(CCCO)Cc1cc2cc3c(cc2[nH]c1=O)OCCO3	16	4	51*	-30	-13
COc1ccc(-n2c(-c3ccc(Br)cc3)c[n+]3c2CCc2ccccc2-3)cc1	-13	0	8	-4	-13
Cc1ccc(-c2cc3c(=O)n(CC(=O)Nc4ccc5c(c4)OCCO5)ncn3n2)cc1C	.	.	.	.	-2
